In PubChem BioAssay (NCATS):
Records with an inconclusive call do not appear. Entries that show only a call come without a potency. The source made the active and inactive calls. The call rests on the fitted dose curve; in most records, active means well fitted activation curve with a large enough effect; inconclusive means small, poorly fitted or top-dose-only effect; inactive means flat fitted curve, though single readings scatter.

Assay: Primary redox qHTS assay for identification of artifact compounds. (AID 1845223)
Conditions: Amplex Red/HRP redox cycling with DTT, fluorescence; series mostly up to 53.8 µM
How it was run: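 Redox-cycling detection via DTT (250 uM final) oxidation coupled to Amplex Red (25 uM)/HRP (250 mU/mL) in HBSS. 15 min preincubation plus 30 min after DTT, room temperature. Ex/Em 525/598 nm; 4-parameter Hill fit against DMSO and 10 uM DA3003.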

Structure (SMILES)	Potency
CCCn1cc2c(nc(NC(=O)Nc3ccc(OC)cc3)n3nc(-c4ccco4)nc23)n1	inactive
O=C(NCC(=O)N1CCCC1)Nc1ccc2cnccc2c1	inactive
CC(C)NC(=O)COc1cccc(-c2nc(Nc3ccc4[nH]ncc4c3)c3ccccc3n2)c1	inactive
C/C=C/C=C/c1cc2c(C=O)c(O)c(CC=C(C)C)cc2o1	inactive
CC[C@H](C)/C=C(C)/C=C/C1=CC2=CC(=O)[C@]3(C)OC(=O)[C@@H](C(C)=O)[C@@H]3C2=CO1	inactive
Cn1ncnc1[C@@H]1c2n[nH]c(=O)c3cc(F)cc(c23)N[C@H]1c1ccc(F)cc1	inactive
CN(C)C(=O)Nc1cc(-c2ccccc2)ccc1N(C)C	inactive
Cn1ncnc1[C@H]1c2n[nH]c(=O)c3cc(F)cc(c23)N[C@@H]1c1ccc(F)cc1	inactive
COc1ccc2nc3n[nH]c(C)c3c(NCCOCCO)c2c1	inactive
CC/C(C)=C/C(=O)OC1C(OC2(C)CCC3C(C4C(C)CCC42)C3(C)C)OC(C)C(O)C1O (stereo not given)	inactive
S=C(c1ccc(-c2ccc(Cl)c(Cl)c2)o1)N1CCCCC1	inactive
O=C(Nc1ncc([N+](=O)[O-])s1)c1ccccc1O	inactive
Cc1ccc(CNc2ncnc3ccc(-c4ccc(CO)o4)cc23)o1	inactive
CCC(CC)C(c1ccc(Nc2nc3ccccc3s2)cc1)n1cncn1 (stereo not given)	inactive
COc1ccc2cc3c(NC(=O)c4ccco4)nn(C)c3nc2c1	inactive
O=C([C@@H](Cc1cccc(C(F)(F)F)c1)NS(=O)(=O)c1cc(F)c2c(c1)CCNC2)N1CCCC1	inactive
C#CC(=O)N(c1ccc(OC)cc1OC)C(C(=O)NCC(=O)OCC)c1cccs1 (stereo not given)	inactive
COc1ccc(C#Cc2ccc(C(=O)N3CCC[C@@H](O)C3)c(F)c2)cc1	inactive
O=C(O)c1cc(N(Cc2ccc(C3CCCCC3)cc2)C(=O)c2ccc(Oc3ccccc3)cc2)ccc1O	inactive
Cn1sc(=O)n(Cc2ccccc2)c1=O	inactive
